Test results as given in PubChem BioAssay (NCATS).
Records with an inconclusive call do not appear. Activity calls are given as the source filed them. Unless noted, calls come from the whole dose curve; as a rule, active = well fitted curve in the direction sought with a large enough effect; inconclusive = small, poorly fitted or top-dose-only effect, or another doubt; inactive = no such curve, though single readings can be large; an effect the other way counts as inactive or inconclusive.

Experiments:
[1] = Quantitative High-Throughput drug screen in 47 multiple myeloma cell lines against the NCATS MIPE library collection: RPMI8226_ATCC cell viability assay (AID 1919871); note: potency is the fitted concentration of half-maximal effect; nearly all actives have a fitted effect of over 30% in size
How it was run: (§1)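 qHTS format: cells plated (500/well), pin-dosed with MIPE 4.0 compounds, kept 48 h at 37 °C. Readout was CellTiter-Glo luminescence, median RLU.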

[2] = Quantitative High-Throughput drug screen in 47 multiple myeloma cell lines against the NCATS MIPE library collection: KMS11_JCRBsus cell viability assay (AID 1919873); note: nearly all actives have a fitted effect of over 50% in size; note: potency is the fitted concentration of half-maximal effect
How it was run: as §1

[3] = biological target: Cytochrome P450 2C19 (Homo sapiens) (UniProt P33261); assay: qHTS for inhibitors of CYP2C19 against the NCATS DSHEA and TCM libraries (AID 1919974); details: CYP2C19 enzyme inhibition, luminescence qHTS;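 note: luminescence from luciferin released by CYP2C19 oxidation of a pro-luciferin substrate; potency is the fitted concentration of half-maximal effect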
How it was run: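 Each CYP isoform and its pro-luciferin substrate, at isoform-specific final concentrations, were preincubated 15 min at RT with substances. NADPH regeneration solution (1x) started a 30-45 min reaction, and P450-Glo luminescence was read.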

[4] = KB-3-1 P-gp reporter qHTS against the NCATS DSHEA and TCM libraries (AID 1919975); note: 0% is about no effect
How it was run: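 Parental KB-3-1 human cervical adenocarcinoma cells (500 cells/well, DMEM + 10% FBS) were treated with substances for ~72 h at 37C; viability was read by CellTiter-Glo luminescence.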

[5] = qHTS Counterscreen for compound interference against the NCATS DSHEA and TCM libraries (AID 1919978); details: firefly luciferase detection reagent interference, luminescence; note: % of control where 0% means no effect
How it was run: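 D-luciferin (1 uM final) or 100 mM potassium phosphate buffer alone was preincubated 15 min at RT with compounds (19.5 nM to 39.8 uM final). Luciferin detection reagent was then added and luminescence read after 30 min at RT.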

[6] = Dual reporter qHTS for agonist of Pregnane X Receptor (hPXR) against the NCATS DSHEA and TCM libraries: Fluorescence readout (AID 1920058); note: 0% is about no effect
How it was run: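 Viability readout (CellTiter-Fluor, 405/540 nm, 1 h) from agonist-mode PXR dual reporter in hPXR-Luc HepG2 cells. Substances ~24 h, 37 °C, 5% CO2; rifampicin reference, tetraoctyl ammonium bromide cytotoxic control.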

[7] = biological target: Nuclear receptor subfamily 1 group I member 2 (Homo sapiens) (UniProt O75469); assay: Dual reporter qHTS for agonist of Pregnane X Receptor (hPXR) against the NCATS DSHEA and TCM libraries: Luminescence readout (AID 1920059); note: potency is the fitted concentration of half-maximal effect
How it was run: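 hPXR-LucHepG2 cells in phenol red-free DMEM with 5% charcoal-stripped FBS, 2000 cells/well, attached 5 h, then exposed 24 h at 37C to compounds; rifampicin as positive agonist control (2.8 nM–92 uM). Luciferase luminescence read.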

[8] = biological target: Nuclear receptor subfamily 1 group I member 2 (Homo sapiens) (UniProt O75469); assay: Dual reporter qHTS for antagonist of Pregnane X Receptor (hPXR) against the NCATS DSHEA and TCM libraries: Luminescence Readout (AID 1920060);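 note: HepG2 cells carrying hPXR luciferase reporter stimulated with rifampicin at 2 µM; 0% is about no effect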
How it was run: (§2)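 In antagonist mode, 2 uM rifampicin was added to hPXR-Luc HepG2 cells alongside test substances, incubated 24 h at 37 C; luminescence gave reporter activity, and CellTiter-Fluor fluorescence (405/540 nm) gave viability.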

[9] = Dual reporter qHTS for antagonist of Pregnane X Receptor (hPXR) against the NCATS DSHEA and TCM libraries: Fluorescence Readout (AID 1920061); note: 0% is about no effect
How it was run: as §2

[10] = qHTS drug screen for cell cycle checkpoint inhibitors in PARPi-resistant BRCA-mutant ovarian cancer cell lines. (AID 1963452; calls by dose curve); details: PEO1/OlaR viability, CellTiter-Glo luminescence, 96 h, stronger effect = lower value
How it was run: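 PEO1, PEO4 and PEO1/OlaR ovarian cancer cells, 600 per well, exposed 96 h at 37C to a dilution series. Viability read by CellTiter-Glo luminescence, normalized to DMSO and empty wells; activity summarized as Z-AUC.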

[11] = Quantitative High-Throughput drug screen in 47 multiple myeloma cell lines against the NCATS MIPE library collection: KMS28BM_JCRB cell viability assay (AID 1919874); note: nearly all actives have a fitted effect of over 35% in size; note: potency is the fitted concentration of half-maximal effect
How it was run: as §1

[12] = Quantitative High-Throughput drug screen in 47 multiple myeloma cell lines against the NCATS MIPE library collection: OPM2_DSMZ cell viability assay (AID 1919872); note: nearly all actives have a fitted effect of over 30% in size; note: potency is the fitted concentration of half-maximal effect
How it was run: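 Myeloma cells (500 per well) were exposed to MIPE 4.0 compounds by pin transfer and incubated 48 hours at 37C, 5% CO2. Viability was read as ATP by CellTiter-Glo luminescence, normalised to DMSO (100%) and media-only (0%) wells.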

[13] = qHTS for identification of novel therapeutic agents for treatment of microphthalmiaassociated transcription factor (MiT) renal cell carcinoma (RCC) (AID 1963991); details: CellTiter-Glo, 48 h, stronger effect = lower value
How it was run: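 Curves over 11 concentrations were fitted to CellTiter-Glo luminescence, scaled between empty wells (0%) and DMSO (100%) viability. Cells were UOK109, UOK124 and UOK145 TFE3-fusion RCC lines at 500/well, exposed 48 hours at 37 C.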

[14] = measured here: PEO1 parental Z-AUC
[15] = TFE3-RCC UOK109 viability, measured here: UOK109 Z-AUC
[16] = TFE3-RCC viability, measured here: UOK124 Z-AUC
[17] = TFE3-RCC viability, measured here: UOK145 Z-AUC

Chain of Nuclear receptor subfamily 1 group I member 2 (Homo sapiens) (O75469 whole entry, looked up): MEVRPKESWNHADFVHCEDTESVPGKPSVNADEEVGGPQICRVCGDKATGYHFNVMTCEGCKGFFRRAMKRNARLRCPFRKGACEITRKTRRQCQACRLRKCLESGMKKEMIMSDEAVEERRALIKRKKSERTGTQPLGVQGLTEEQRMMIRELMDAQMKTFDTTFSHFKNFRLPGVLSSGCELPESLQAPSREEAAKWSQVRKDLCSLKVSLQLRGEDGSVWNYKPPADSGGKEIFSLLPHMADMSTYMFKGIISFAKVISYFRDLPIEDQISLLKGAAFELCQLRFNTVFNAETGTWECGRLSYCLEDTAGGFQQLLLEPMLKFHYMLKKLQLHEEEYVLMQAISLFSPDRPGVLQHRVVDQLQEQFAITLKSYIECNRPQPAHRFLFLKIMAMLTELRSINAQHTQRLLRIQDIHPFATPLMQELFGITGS
Chain of Cytochrome P450 2C19 (Homo sapiens) (P33261 whole entry, looked up, canonical isoform): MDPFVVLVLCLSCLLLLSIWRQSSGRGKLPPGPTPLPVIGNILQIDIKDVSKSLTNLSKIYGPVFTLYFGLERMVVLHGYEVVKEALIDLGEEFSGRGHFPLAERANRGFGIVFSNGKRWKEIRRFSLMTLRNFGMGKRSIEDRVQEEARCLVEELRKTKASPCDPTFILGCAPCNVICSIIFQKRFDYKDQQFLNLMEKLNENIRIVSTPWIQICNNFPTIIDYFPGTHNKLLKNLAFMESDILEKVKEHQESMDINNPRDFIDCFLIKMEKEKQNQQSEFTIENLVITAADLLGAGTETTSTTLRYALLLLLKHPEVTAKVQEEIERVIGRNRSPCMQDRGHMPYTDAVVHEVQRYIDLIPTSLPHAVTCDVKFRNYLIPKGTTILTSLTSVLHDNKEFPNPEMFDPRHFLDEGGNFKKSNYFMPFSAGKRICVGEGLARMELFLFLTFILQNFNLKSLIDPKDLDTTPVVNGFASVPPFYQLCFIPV

SMILES: O=c1cc(-c2ccc(O)cc2)oc2cc(O)cc(O)c12
- Potency [1]: 23.5 µM (active)
- Potency [2]: 20.9 µM (active)
- Potency [3]: 6.31 µM (active)
- outcome [4]: inactive
- max response [5]: -0.0344% (inactive)
- outcome [6]: inactive
- Potency [7]: 31.6 µM (active)
- outcome [8]: inactive
- outcome [9]: inactive
- Z-AUC [10]: 0.475 (inactive)
- Z-AUC [10, 14]: 0.649
- Z-AUC ([10]; measured here: PEO4 Z-AUC): 0.805

SMILES: C[C@H](NC(=O)C(=O)Nc1ccccc1C(C)(C)C)C(=O)N[C@@H](CC(=O)O)C(=O)COc1c(F)c(F)cc(F)c1F
- Potency [1]: 14.8 µM (active)
- Potency [11]: inactive
- Z-AUC [10]: 0.426 (inactive)
- Z-AUC [10, 14]: 0.799
- Z-AUC ([10]; measured here: PEO4 Z-AUC): 1.06

SMILES: C[C@H](NC(=O)c1sccc1OCc1ccc(Cl)cc1)c1ccccc1
- Potency [12]: 18.7 µM (active)
- Potency [2]: 7.43 µM (active)
- Z-AUC [10]: 0.368 (inactive)
- Z-AUC [10, 14]: -0.143
- Z-AUC ([10]; measured here: PEO4 Z-AUC): -0.0391

SMILES: COc1ccc(C2CC(c3ccccc3)=NN2c2ccc(S(N)(=O)=O)cc2)cc1 (stereo not given)
- Potency [12]: inactive
- Z-AUC [10]: -0.424 (inactive)
- Z-AUC [10, 14]: -0.864
- Z-AUC ([10]; measured here: PEO4 Z-AUC): -0.548

SMILES: COCCOC(=O)C1=C(C)NC2=C(C(=O)CC(c3ccccc3OC)C2)C1c1cccc(O)c1 (stereo not given)
- Potency [12]: 16.6 µM (active)
- Potency [2]: 5.26 µM (active)
- Z-AUC [10]: -0.198 (inactive)
- Z-AUC [10, 14]: 0.425
- Z-AUC ([10]; measured here: PEO4 Z-AUC): 0.517

SMILES: Cc1cc(OCCCc2c(C(=O)O)n(Cc3cccnc3)c3c(-c4c(COc5ccc(N6CCN([S+](C)(=O)[O-])CC6)cc5)nn(C)c4C)cccc23)cc(C)c1Cl
- Potency [12]: 10.5 µM (active)
- Potency [2]: 23.5 µM (active)
- Potency [11]: 23.5 µM (active)

SMILES: O=C(O)C=Cc1ccc(O)c(O)c1
- Potency [12]: inactive
- Potency [11]: inactive
- z-score [13, 15]: 1.03
- z-score [13, 16]: 0.19
- z-score [13, 17]: 0.564

SMILES: C[C@@H]1CCN(C(=O)CC#N)C[C@H]1N(C)c1ncnc2[nH]ccc12
- Potency [12]: inactive
- z-score [13, 15]: -0.116
- z-score [13, 16]: 0.39
- z-score [13, 17]: -0.115

SMILES: NC(=O)[C@@H](CCC(F)(F)F)N(Cc1ccc(-c2ncon2)cc1F)S(=O)(=O)c1ccc(Cl)cc1
- Potency [12]: inactive
- Potency [11]: 20.9 µM (active)
- Z-AUC [10]: 0.459 (inactive)
- Z-AUC [10, 14]: 0.342
- Z-AUC ([10]; measured here: PEO4 Z-AUC): 0.442

SMILES: COCCCCC(=NOCCN)c1ccc(C(F)(F)F)cc1
- Potency [12]: 16.6 µM (active)

SMILES: Clc1ccc(COC(Cn2ccnc2)c2ccc(Cl)cc2Cl)cc1 (stereo not given)
- Potency [12]: inactive
- Z-AUC [10]: 0.343 (inactive)
- Z-AUC [10, 14]: 0.179
- Z-AUC ([10]; measured here: PEO4 Z-AUC): 0.161

SMILES: O=C(Nc1cc(Cl)cc2c1[nH]c1cnccc12)c1cccnc1
- Potency [12]: inactive
- Potency [2]: inactive
- Z-AUC [10]: 0.696 (inactive)
- Z-AUC [10, 14]: 0.253
- Z-AUC ([10]; measured here: PEO4 Z-AUC): 0.368

SMILES: CC1CCC(C(=O)N(c2cc(C#CC(C)(C)C)sc2C(=O)O)C2CCC(O)CC2)CC1 (stereo not given)
- Potency [12]: inactive
- Z-AUC [10]: 0.0164 (inactive)
- Z-AUC [10, 14]: -0.415
- Z-AUC ([10]; measured here: PEO4 Z-AUC): -0.158
- z-score [13, 15]: 1.18
- z-score [13, 16]: 1.68
- z-score [13, 17]: 0.196
